Assay outcomes (PubChem BioAssay)
Shiga toxin inh: Shiga toxin inhibition. AID 2315. inhibition, % at 38.7 µM. 290,000 tested, 9.2% active. Vero cells, Shiga toxin protein synthesis inhibition reporter; in the data active means inhibition mostly above about 28%, no sharp cut-off; inactive means mostly below about 43%
Pf growth 96h: inhibits malaria parasite growth, 96 h. 320,000 tested, 6.9% active. Potency, µM (top dose mostly 28.7 µM), usual class: inhibitors. P. falciparum luciferase reporter growth, 96 h
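Infected RBCs, 2% Hct / 0.05% parasitemia final; luciferase-reporter P. falciparum; cpd 96 h, 37 C, 5% CO2; luciferase detection reagent; luminescence.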
NS1 inh: inhibitors of influenza NS1 protein function; 270,000 tested, 0.4% active; Potency, µM (doses to about 46.1 µM); calls by dose curve; further: actives are rising curves; nearly all actives have a fitted effect of over 50% in size
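Compounds were scored for reversing the slow growth caused by influenza A NS1 in S. cerevisiae, measured by optical density at 600 nm. Assay medium contained 2% galactose at pH 6.0; NS1-free yeast of the same strain were the positive control.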
Pf growth 48h: inhibits P. falciparum growth in the first generation, 48 h | P. falciparum luciferase growth in erythrocytes, 48 h | Potency, µM (highest dose often 28.7 µM), most hits filed as inhibitors | 310,000 tested, 5.9% active | AID 504832
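Read-out is firefly luciferase luminescence from an integrated reporter in P. falciparum, so falling signal marks reduced parasite growth. Infected erythrocytes were at 2% hematocrit and 0.1% parasitemia (final) in Albumax-supplemented RPMI 1640.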
CHX counter: affects cycloheximide protein synthesis inhibition readout, counter-screen. cell reporter, cycloheximide protein synthesis inhibition counterscreen. max response, %. 300,000 tested, 12% active. AID 2314; in the data active means max response mostly above about 13%, no sharp cut-off; inactive means mostly below about 14%; further: read at 38.3 µM for the half of the compounds with a filed dose
Each line names hits and unclear results; the compound was inactive in the other large screens. Hits are enriched below; roughly 21% of the tested compounds scored in any of these assays. Unless noted, the call rests on the fitted dose curve; in most records, active means well fitted inhibition curve with a large enough effect; inconclusive means small, poorly fitted or top-dose-only effect, or another doubt; inactive means no such curve, though single readings can be large or run the other way.

CCC1Oc2ccc(C)cc2N(CC(=O)N(Cc2cccnc2)Cc2ccc(C)o2)C1=O (centres undefined)	Pf growth 48h 12µM
O=C(COC(=O)Cc1ccc(F)cc1)NC1CCCCC1	none (no result: Shiga toxin inh, NS1 inh, CHX counter)
C=CCN1C(=O)N(c2ccc(F)cc2)C(=O)C1CC(=O)Nc1ccc(Cl)cc1 (centres undefined)	Pf growth 96h inconclusive, Pf growth 48h inconclusive
CCCCC(=O)NNC(=S)NCc1ccccc1	none
Cc1c(C(=O)Nc2ccccc2[N+](=O)[O-])csc1-c1ccccc1	Shiga toxin inh 97, CHX counter 34
CNc1nc(Cl)c(SC)c(NCc2cccc(OC)c2)n1	none
Cc1cccnc1NC(=O)COc1ccc2c(c1)CCC2	none (no result: Shiga toxin inh, NS1 inh, CHX counter)
CC(CNC(=O)c1cc(COc2c(F)cccc2F)on1)c1ccccc1 (centres undefined)	none
Cc1ccc(NC(=O)c2ccc(OC(F)F)cc2)cc1S(=O)(=O)N(C)C	Pf growth 96h inconclusive, CHX counter 29
O=C(Cn1nnc2ccccc21)Nc1ccccc1[N+](=O)[O-]	none
Cc1ccsc1/C=N/N=C1\C(=O)Nc2ccccc21	Shiga toxin inh 49, CHX counter 40
CN(CCc1cn[nH]c1)Cc1nc(Cc2ccccc2)no1	Pf growth 96h inconclusive
COc1ccc(-c2cn3c(C)c(C(=O)Nc4cccc(C)n4)sc3n2)cc1	Pf growth 48h inconclusive, CHX counter 12
O=C(O)CCc1nn2cc(-c3ccccc3)nc2[nH]c1=O	Pf growth 96h inconclusive, Pf growth 48h inconclusive
CN1CCN(c2ccc(C(=O)c3ccc(F)cc3)cc2)CC1	Shiga toxin inh 110.6
Cc1ccccc1NC(=O)c1ccc(-c2ccc(Cl)cc2Cl)o1	CHX counter 20.6 (no result: Pf growth 48h)
CCCOc1ccc(-c2nnn(CC(=O)N3CCCCC3)n2)cc1	NS1 inh inconclusive
S=C(c1ccc2c(c1)OCO2)N1CCCCCC1	Pf growth 96h 12µM (no result: Pf growth 48h)
CC(C)[C@H](NC(=O)C1CCN(S(=O)(=O)c2ccccc2)CC1)C(=O)NCc1ccncc1	Pf growth 96h inconclusive
O=C(NCCc1nnc2ccccn12)c1cccs1	Shiga toxin inh 51, CHX counter 36
CCOC(=O)CN(C)C(=O)CCc1nnc(-c2ccsc2)o1	Pf growth 96h inconclusive
CC(=O)N1c2ccc(S(=O)(=O)N(C)CC(=O)Nc3ccccc3C)cc2CC1C (centres undefined)	Pf growth 96h inconclusive, Pf growth 48h inconclusive
O=[N+]([O-])c1ccc2c3n([n+]([O-])c2c1)CCN=C3c1ccc(Cl)cc1	Pf growth 96h inconclusive, Pf growth 48h 12µM (no result: Shiga toxin inh, NS1 inh, CHX counter)
O=C(O)COc1ccccc1/C=N/NC(=O)CSc1nnc(SCc2ccccc2)s1	none
Cc1ccccc1-c1noc(-c2cccs2)n1	Shiga toxin inh 87, Pf growth 96h inconclusive, CHX counter 55
CCOC(=O)C1CCCN(C(=O)c2ccccc2NC(=O)C2=C(C)OCCS2)C1 (centres undefined)	Pf growth 96h 4.15µM, Pf growth 48h inconclusive
Cn1cccc1CC(=O)N/N=C/c1ccco1	Pf growth 96h inconclusive
N=C1C(c2nc3ccccc3[nH]2)=C(O)CN1c1ccc(F)cc1	CHX counter 37.7 (no result: Pf growth 48h)
COc1cc(C2C(=O)c3ccccc3C2=O)ccc1O	CHX counter 59.1 (no result: Shiga toxin inh)
Cc1cc(C)c(S(=O)(=O)N2CCCC2=O)cc1N(C)S(C)(=O)=O	none
O=C(O)CCC(=O)N1CCN(c2ccc(C(=O)c3ccc(F)cc3)cc2)CC1	none (no result: Pf growth 96h)
CCCn1c(Cc2ccccc2)nnc1SC(C)C(=O)NC1CC1 (centres undefined)	Pf growth 48h inconclusive (no result: Shiga toxin inh, NS1 inh, CHX counter)
CCNC(=O)C(=O)NCC1OCCCN1S(=O)(=O)c1cccs1 (centres undefined)	none
C/C(=N/NC(=O)c1ccoc1C)c1ccc(NC(=O)C2CCCC2)cc1	Shiga toxin inh 65.1, CHX counter 58.1
Cc1ccc(C(=O)Nc2cc(C)nn2CCC#N)cc1	none
Cc1cc2[nH]c(=O)c(=O)[nH]c2cc1S(=O)(=O)Nc1ccccc1F	none
COc1cccc(C(=O)NCC(=O)N2CCC3(CC2)NCCc2[nH]cnc23)c1OC	none
N#CC(C#N)=Cc1ccc(N2CCOCC2)cc1	none
O=C(NNC(=O)c1ccccc1[N+](=O)[O-])c1ccccc1[N+](=O)[O-]	Pf growth 96h 7.4µM
Cn1c(NCc2ccccc2O)nc2ccccc21	CHX counter 38 (no result: Pf growth 96h)
COc1ccc2c(c1)CCc1c(C(=O)NCC(C)C)noc1-2	Shiga toxin inh 178.4, Pf growth 96h inconclusive, CHX counter 39.3 (no result: NS1 inh)
O=C(COC(=O)c1cccc(O)c1)c1ccccc1	none (no result: Shiga toxin inh, NS1 inh, CHX counter)
COCCN(C(=O)c1ccc2ccccc2c1)c1c(N)n(Cc2ccccc2)c(=O)[nH]c1=O	none (no result: NS1 inh)
CCOc1ccc(CNC(=O)CN2C(=O)C(c3ccccc3)Oc3cccnc32)cc1 (centres undefined)	Pf growth 96h inconclusive, Pf growth 48h inconclusive
COc1ccccc1CNCc1cccc(Oc2ccccc2)c1	Pf growth 96h inconclusive
Cc1ccc(NC(=O)C2CCN(S(=O)(=O)c3ccc4c(c3)OCCO4)CC2)c(O)c1	Pf growth 96h 12µM, Pf growth 48h inconclusive (no result: Shiga toxin inh, NS1 inh, CHX counter)
COc1c(C(=O)NNC(=O)c2ccccc2)csc1Br	Shiga toxin inh 48.5, CHX counter 35.5
COc1ccccc1NC(=O)c1oc2ccc(C)cc2c1C	CHX counter 34 (no result: Pf growth 96h)
O=Cc1cn(CCCOc2ccccc2)c2ccccc12	Shiga toxin inh 51, CHX counter 55
CCN(CC)C1CCN(C(=O)c2ccc3nc(Cc4ccc(OC)cc4)oc3c2)C1 (centres undefined)	Pf growth 96h inconclusive, Pf growth 48h inconclusive
c1ccc(CCNc2nc(-c3ccccn3)cs2)cc1	Shiga toxin inh 86, Pf growth 48h inconclusive, CHX counter 40
Oc1cc(Cc2ccccc2)cnc1CN1CCOCC1	Pf growth 96h inconclusive, Pf growth 48h 2.94µM
CCOc1ccc(-n2c(COc3ccc(C)cc3)nnc2SCC(N)=O)cc1	Pf growth 96h inconclusive
CCCCn1c(N)c(N(CCOC)C(=O)c2ccc(-c3cccc(C(F)(F)F)c3)o2)c(=O)[nH]c1=O	Pf growth 96h 7.4µM, Pf growth 48h 13µM (no result: Shiga toxin inh, NS1 inh, CHX counter)
CCC1CCCCN1CCCNC(=O)CCCOc1cc(=O)n(C)c2ccccc12 (centres undefined)	Pf growth 96h 6.6µM (no result: NS1 inh)
COc1cccc(-n2nnc3c(=O)n(Cc4cccc(C)c4)cnc32)c1	CHX counter 24
Oc1ccc(/C=N/N2CCCCC2)c(O)c1O	none
CCC1CCC(C(=O)NC(CCSC)C(=O)NCCc2ccc(S(N)(=O)=O)cc2)CC1 (centres undefined)	none
COc1ccccc1-n1c(C)c2c(OC)cccc(=O)c2c1C	NS1 inh inconclusive, Pf growth 48h 4.1µM
